The whole screen tested about 3,000 compounds, of which about 1,600 (53%) were called active. Inconclusive results (about 10%) are left out. The set was probably picked from earlier hits. These entries were drawn from the full list. A number with no mark means an inactive call.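 The calls were made as follows: active = Flux at 10 µM at least 3 SD below or above vehicle control mean in one or both replicates; inconclusive = no clear call, values can overlap the other calls; inactive = the rest.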
molecular target: ATP-sensitive inward rectifier potassium channel 1 (Homo sapiens) (UniProt P48048); test: retested modulators of human Kir1.1 channel – cell-based, thallium flux, duplicate, resupplied hits, confirmation (AID 1917); details: ROMK thallium flux, fluorescence ratio; at 10 µM; active compounds read low
Sequence (P48048 whole entry, looked up): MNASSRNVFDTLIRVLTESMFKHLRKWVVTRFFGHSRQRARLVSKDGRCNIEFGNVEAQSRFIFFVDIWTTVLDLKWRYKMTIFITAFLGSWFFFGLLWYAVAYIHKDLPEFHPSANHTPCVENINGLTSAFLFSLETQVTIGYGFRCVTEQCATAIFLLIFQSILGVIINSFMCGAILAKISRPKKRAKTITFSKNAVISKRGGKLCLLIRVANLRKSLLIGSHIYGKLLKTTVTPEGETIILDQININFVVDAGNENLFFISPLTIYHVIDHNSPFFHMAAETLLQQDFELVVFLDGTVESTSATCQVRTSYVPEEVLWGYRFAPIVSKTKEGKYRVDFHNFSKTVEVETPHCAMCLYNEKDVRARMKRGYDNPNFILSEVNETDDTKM

Row | Structure (SMILES) | normalized thallium flux (F/F0 slope)
1 | O=C(Nc1cccc(C(F)(F)F)c1)c1ccc(N2CCNCC2)c([N+](=O)[O-])c1 | 0.0632 (active)
2 | CCCCc1nc(NCCN)c(C#N)c2c1CSC(C)(C)C2 | 0.0552 (active)
3 | CCn1c(/C=C/Nc2ccccc2)[n+](CC)c2ccc(C(=O)OCC(F)(F)F)cc21 | 0.0522 (active)
4 | COc1ccc(C(=O)OCC(=O)c2ccc(C)c(S(=O)(=O)N3CCOCC3)c2)cc1OC | 0.0776
5 | CN(C)/C=C(/C(=O)c1ccc(Cl)c(Cl)c1)c1nnnn1-c1ccccc1 | 0.0735
6 | Clc1ccc(-n2nnnc2-c2cnc(-c3ccccn3)nc2-c2cccs2)cc1 | 0.0713
7 | COc1ccc(Nc2cc(C)nc(-n3nc(C)cc3C)n2)cc1 | 0.0854
8 | CSc1cccc(NC(=S)N(Cc2ccccc2)Cc2ccccn2)c1 | 0.0791
9 | CC(C(=O)NC1CCCC1)N(c1ccc(Oc2ccccc2)cc1)S(C)(=O)=O (stereo not drawn) | 0.061 (active)
10 | COC(=O)C[n+]1cccc2ccccc21 | 0.0529 (active)
11 | O=C(Nc1nnc(SCc2ccccc2Cl)s1)c1cccc([N+](=O)[O-])c1 | 0.0638 (active)
12 | O=C(Cn1nc(CNc2ccc(Cl)cc2)[n+]2c1CCCCC2)c1ccc(Cl)cc1 | 0.0549 (active)
13 | Cc1cccc(-n2c(SCC(=O)Nc3cccc(S(=O)(=O)NC4=NCCCCC4)c3)nc3ccccc3c2=O)c1C | 0.0482 (active)
14 | Cc1cc(/C=C2/C(=N)N3C(=NC2=O)SN=C3S(C)(=O)=O)c(C)n1-c1ccccc1 | 0.0746
15 | CC1(C)CCSC(/C=C/c2ccccc2)=N1 | 0.0442 (active)
16 | CCSc1sc(CC)cc1C=O | 0.106 (active)
17 | Cc1cc(NC(=O)/C=C/C(=O)N(c2ccccc2C)C(C(=O)NC2CCCC2)c2ccc(F)cc2)no1 (stereo not drawn) | 0.0543 (active)
18 | O=C(CN1CCOCC1)N/N=C/c1ccc(-c2ccc(Br)cc2)o1 | 0.0674 (active)
19 | C=CCn1cnc2scc(-c3ccccc3)c2c1=O | 0.049 (active)
20 | O=C1COc2ccc(NC(=O)N3CCN(c4ccc(F)cc4)CC3)cc2N1 | 0.0765
21 | Cn1c(SCC(=O)N2CCCc3ccccc32)nc2ccccc2c1=O | 0.0629 (active)
22 | Cc1cccc2cc(CN(Cc3nnnn3Cc3ccccc3)C3CCCC3)c(=O)[nH]c12 | 0.055 (active)
23 | CCCN(CCC)CC(O)COc1ccccc1C(=O)Nc1ccccc1 (stereo not drawn) | 0.055 (active)

— PubChem BioAssay AID1917 (Vanderbilt High Throughput Screening Facility, 2009)
